The record followed here is PubChem BioAssay.

The target of test [1] is Cell division control protein 42 homolog (Homo sapiens) (UniProt P60953). As to the kind of experiment: activated mutant Cdc42 GTP-binding inhibitors, dose response, biochemical, multiplex bead flow cytometry, Bodipy-FL-GTP (AID 1333;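 active = fitted half-maximal concentration within the tested dose range, moderate curve steepness, a statistically real signal drop, and little compound fluorescence or tag-binding interference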). A general note: A flow cytometer gives signals particle by particle.
Test [2] has the same target. The test is described as follows: wildtype Cdc42 GTP-binding inhibitors, dose response, biochemical, multiplex bead flow cytometry, Bodipy-FL-GTP (AID 1334;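 active = fitted half-maximal concentration within the tested range, moderate curve steepness, significant signal drop, and little compound fluorescence or bead-linkage interference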). Particulars: bead-based flow cytometry, Bodipy-FL-GTP binding to GST-Cdc42; at 100 µM (top of the series) unless noted.
In test [3] the target is GTPase HRas (Homo sapiens) (UniProt P01112). The test is described as follows: inhibitors of GTP binding to wildtype Ras, dose response, biochemical, multiplex bead flow cytometry (AID 1335;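 active = fitted half-maximal concentration within 10 nM to 100 µM, steepness 0.5 to 2, significant signal drop, low assay interference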). Particulars: bead-based flow cytometry, Bodipy-GTP binding to GST-Ras; at 100 µM (top of the series) unless noted.
Test [4] relates to Ras-related protein Rab-7a (dog), GTP binding. As to the kind of experiment: Rab7 GTP binding inhibitors, potency, dose response, biochemical, wildtype, multiplex bead flow cytometry (AID 1336).
Test [5] addresses Ras-related C3 botulinum toxin substrate 1 (Homo sapiens) (UniProt P63000). The test is described as follows: wildtype Rac1 GTP binding inhibitors, dose response, biochemical, multiplex bead flow cytometry (AID 1340;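 active = dose curve with midpoint inside tested range, moderate steepness, plateau gap beyond fit error, low compound glow and bead-link interference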). The note with it: GST-Rac1 beads, Bodipy-FL-GTP binding; at 100 µM (top of the series) unless noted.
Test [6] deals with GTPase HRas (Homo sapiens) (UniProt P01112). As to the kind of experiment: activated Ras mutant GTP binding inhibitors, dose response, biochemical, multiplex bead flow cytometry (AID 1341;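 active = dose-response curve with midpoint inside the tested range, moderate steepness, significant amplitude and little compound fluorescence or bead-attachment interference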;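 note: GST-tagged constitutively activated Ras mutant immobilized on beads and multiplexed with other GTPases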).
Test [7] in a line: RPL19A-GFP modulators, yeast TOR pathway, confirmation, cell-based, S. cerevisiae, flow cytometry, cherry picks, mother/daughter gates (AID 2270;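 active = GFP response below 50% of the DMSO control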). The note with it: S. cerevisiae RPL19A-GFP strain, 3 h, at 10 µM, stronger effect = lower value, 100 = same GFP as DMSO wells.
Test [8] can be described thus: LAP4-GFP expression modulators in yeast, confirmation, cell-based, cherry picks, flow cytometry, mother/daughter gates (AID 2271;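 active = GFP response above 150% of the DMSO control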;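 note: ratio of sample to DMSO plate mean so 100% equals DMSO level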). The note with it: S. cerevisiae LAP4-GFP strain, 3 h, at 10 µM, stronger effect = higher value, 100 means same as DMSO control.
Test [9] can be described thus: modulators of MEP2-GFP levels in yeast, confirmation, S. cerevisiae, flow cytometry GFP, cherry picks (AID 2272;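 active = GFP response above 150% of the DMSO control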;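 note: ratio of well signal to plate DMSO mean so 100% equals DMSO level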). The note with it: S. cerevisiae MEP2-GFP strain, 3 h, at 10 µM, stronger effect = higher value.
Test [10] is described as follows: AGP1-GFP expression modulators, hit retest, confirmation, cell-based, flow cytometry, S. cerevisiae, cherry picks (AID 2273;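 active = GFP response above 150% of the DMSO level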;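 note: median GFP channel fluorescence over the whole cell population gate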). Particulars: S. cerevisiae AGP1-GFP strain, 3 h, at 10 µM.
Test [11] in a line: modulators of CIT2-GFP expression in yeast, confirmation, S. cerevisiae, GFP fusion, cherry picks, mother/daughter gates (AID 2274;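 active = GFP response above 150% of the DMSO level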). Particulars: S. cerevisiae CIT2-GFP strain, flow cytometry, 3 h, at 10 µM, stronger effect = higher value.
Test [12] in a line: LAP4-GFP expression modulators in yeast, confirmation, cell-based, second cherry pick, flow cytometry (AID 2621;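 active = GFP signal as percent of the solvent control above about 150%, meaning raised reporter expression, limit read from the data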;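 note: ratio of well median GFP fluorescence to plate DMSO mean so 100% = DMSO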). The note with it: S. cerevisiae LAP4-GFP strain, 3 h, at 10 µM, stronger effect = higher value.
Test [13] is described as follows: modulators of MEP2-GFP levels in yeast, confirmation, S. cerevisiae, flow cytometry GFP, second cherry picks (AID 2622;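 active = GFP signal above 150% of the solvent control wells, that is a rise of more than half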;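 note: median channel GFP fluorescence of all gated yeast cells per well; ratio of median GFP to plate DMSO average so 100% = DMSO level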). Particulars: S. cerevisiae MEP2-GFP strain, 3 h, at 10 µM, stronger effect = higher value.
The nature of test [14]: RPL19A-GFP modulators in TOR pathway yeast, confirmation, cell-based, S. cerevisiae, flow cytometry, second cherry pick (AID 2623;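 active = under 65% GFP response relative to DMSO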;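 note: median GFP channel fluorescence per well over the all cells gate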). Particulars: S. cerevisiae RPL19A-GFP strain, 3 h, at 10 µM, stronger effect = lower value, 100% means same as DMSO wells.
The nature of test [15]: modulators of CIT2-GFP expression in yeast, confirmation, flow cytometry, second cherry pick, single plex (AID 2624;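 active = GFP response vs DMSO above about 150%, limit read from the data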;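 note: median green fluorescence per well over all gated yeast cells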). The note with it: S. cerevisiae CIT2-GFP strain, 3 h, at 10 µM, stronger effect = higher value, DMSO control wells read 100%.
Test [16] can be described thus: AGP1-GFP expression modulators, hit retest, confirmation, cell-based, flow cytometry, S. cerevisiae, cherry pick set 2 (AID 2643;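 active = over 150 percent of DMSO response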;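 note: median GFP channel fluorescence over all cells without mother daughter split; sample median GFP divided by mean DMSO control so 100% equals DMSO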). Particulars: S. cerevisiae AGP1-GFP strain, 3 h, at 10 µM, stronger effect = higher value.
Test [17] can be described thus: compound autofluorescence in yeast s288c, dose response, artefact control for yeast TOR pathway GFP screen, s288c strain (AID 2757;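 active = fluorescence span over the dose series, or activity score, above about 33, limit read from the data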;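 note: thousands of bead-calibrated equivalent soluble fluorophore molecules from median cell fluorescence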). Particulars: S. cerevisiae s288c, 520 nm autofluorescence, flow cytometry, 3 h; at 33 µM; stronger effect = higher value; zero means same as solvent-only cells.
Where [18] appears, read: measured here: daughter cell gate.
Where [19] appears, read: measured here: mother cell gate.
Setting [20] is: measured here: daughter cell gate response.
Where [21] appears, read: measured here: mother cell gate response.

Each structure is given as a SMILES string. For part of these data: Measured potencies and affinities stand elsewhere. Some of the results follow. The source made the active and inactive calls. Unless noted, the rule behind the calls is not given here.

Chain of GTPase HRas (Homo sapiens) (P01112 whole entry, looked up): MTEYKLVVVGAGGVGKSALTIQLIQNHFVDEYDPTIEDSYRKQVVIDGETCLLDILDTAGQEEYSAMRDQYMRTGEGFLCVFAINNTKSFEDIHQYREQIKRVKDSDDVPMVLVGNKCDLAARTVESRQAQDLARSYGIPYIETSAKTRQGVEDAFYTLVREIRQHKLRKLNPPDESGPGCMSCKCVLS
Chain of Cell division control protein 42 homolog (Homo sapiens) (P60953 whole entry, looked up): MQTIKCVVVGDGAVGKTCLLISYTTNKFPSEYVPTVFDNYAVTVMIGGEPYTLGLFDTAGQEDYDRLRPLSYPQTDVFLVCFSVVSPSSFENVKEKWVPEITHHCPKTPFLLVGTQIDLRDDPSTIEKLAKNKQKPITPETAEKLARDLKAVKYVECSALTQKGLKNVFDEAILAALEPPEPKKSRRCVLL

As to `CS(=O)(=O)N1N=C(c2ccccc2)CC1c1ccc2c(c1)OCO2` (stereo unspecified), the result in test [1], in test [4] and in [6] was inactive. In addition, the fluorescence, percent of control (lower = inhibition) in [2] stood at 112%. In test [3], the GTP binding, percent of control turned out to be 120%. In [5], this molecule displayed a GTP binding signal, raw median fluorescence (lower = inhibition) (MCF (arbitrary fluorescence units)) of 247. Further, the GFP response vs DMSO is 136% (inactive) in test [7], 137% in test [7] (setting [18]), 135% in test [7] (setting [19]) and 1140% (active) in [9]. The GFP response relative to DMSO in test [8] is 449% (active); in test [8] (setting [20]), 466%; in test [8] (setting [21]) it was 439%. Besides, the GFP response, % of DMSO was 204% (active) in [10], 436% (active) in [11], 437% in test [11] (setting [18]) and 413% in [11] (setting [19]).

As for `COc1ccccc1NCc1sc(C(=O)O)cc1C`, the call in test [1], in [4] and in [6] was inactive. The fluorescence, percent of control (lower = inhibition) in test [2] was 64.9%. For the same molecule, in [3], the GTP binding, percent of control is 86.4%.

On to `COCCN1C(=O)/C(=C/c2ccc(N3CCCC3)cc2C)SC1=S`, for which the molecule was called inactive in test [1], in test [4] and in test [6]. Besides, in [2], the fluorescence, percent of control (lower = inhibition) came out at 77.8%. For the same molecule, the GTP binding, percent of control in test [3] came out at 104%. In addition, the GTP binding signal, raw median fluorescence (lower = inhibition) (MCF (arbitrary fluorescence units)) in [5] amounted to 224. Besides, the GFP response vs DMSO is 99.6% (inactive) in [7], 99.1% in [7] (setting [18]), 100% in test [7] (setting [19]) and 143% (inactive) in [9]. In addition, the GFP response relative to DMSO is 117% (inactive) in [8], 117% in test [8] (setting [20]) and 116% in test [8] (setting [21]). Besides, the GFP response, % of DMSO was 101% (inactive) in [10], 112% (inactive) in test [11], 112% in test [11] (setting [18]) and 112% in test [11] (setting [19]).

Take `COc1ccc(/C=C/C(=O)c2cc(Br)ccc(=O)c2O)cc1`: the outcome in test [1], in test [4] and in test [6] was inactive. For the same molecule, in [2], the fluorescence, percent of control (lower = inhibition) is 28.6%. The same molecule registered a GTP binding, percent of control in [3] of 73%. For the same molecule, the GTP binding signal, raw median fluorescence (lower = inhibition) (MCF (arbitrary fluorescence units)) in test [5] came to 226. The GFP response vs DMSO in test [12] was 169% (active); in test [13], 185% (active); in test [14] it was 77.3% (inactive); in test [15], 191% (active). Moreover, the percent response vs DMSO in test [16] is 80% (inactive). Besides, the fluorescence change (kMESF span) in [17] was 68.2 (active).
